Screening data from PubChem BioAssay.
PTPN22 act: LYP phosphatase activators, primary screen, biochemical, DiFMUP fluorescence, 2 µM; actives 0.11% (n = 96,000); activation, % at 2 µM; recombinant LYP; 0 = plate median, 100 = signal doubled; Tyrosine-protein phosphatase non-receptor type 22 (Homo sapiens), Q9Y2R2; AID 697, 2007;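 active means activation at 2 µM above a set limit, the mean plus 5 SD, cut at about 37% in these data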
Target sequence (Q9Y2R2 whole entry, looked up): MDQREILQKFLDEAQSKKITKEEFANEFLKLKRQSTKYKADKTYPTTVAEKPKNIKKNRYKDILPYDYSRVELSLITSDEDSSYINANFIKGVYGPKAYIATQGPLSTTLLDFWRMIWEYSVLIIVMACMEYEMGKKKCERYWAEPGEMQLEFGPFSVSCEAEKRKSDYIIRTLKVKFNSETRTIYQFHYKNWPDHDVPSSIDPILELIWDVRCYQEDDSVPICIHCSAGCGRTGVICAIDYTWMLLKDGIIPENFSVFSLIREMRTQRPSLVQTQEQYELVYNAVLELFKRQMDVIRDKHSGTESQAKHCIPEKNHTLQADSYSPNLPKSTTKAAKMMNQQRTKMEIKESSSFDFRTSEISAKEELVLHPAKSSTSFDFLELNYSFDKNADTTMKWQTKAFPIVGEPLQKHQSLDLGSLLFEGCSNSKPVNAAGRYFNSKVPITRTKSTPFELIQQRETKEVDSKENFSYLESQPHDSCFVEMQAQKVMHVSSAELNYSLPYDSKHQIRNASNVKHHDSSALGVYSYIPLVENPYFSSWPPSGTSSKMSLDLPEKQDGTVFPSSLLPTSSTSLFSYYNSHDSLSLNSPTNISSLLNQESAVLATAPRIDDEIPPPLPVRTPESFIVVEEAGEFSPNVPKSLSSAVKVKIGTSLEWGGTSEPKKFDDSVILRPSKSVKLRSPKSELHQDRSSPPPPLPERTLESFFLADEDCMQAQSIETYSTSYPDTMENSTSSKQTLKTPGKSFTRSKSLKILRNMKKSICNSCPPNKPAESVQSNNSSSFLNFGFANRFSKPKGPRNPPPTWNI
PLK1 inh: human PLK1 kinase inhibitors, primary screen, biochemical, TR-FRET | Serine/threonine-protein kinase PLK1 (Homo sapiens), P53350 | recombinant PLK1 kinase, TR-FRET peptide phosphorylation | inhibition, % at 10 µM | actives 0.53% (n = 97,000) | AID 619, 2007;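 active means inhibition of 50% or more in the single-concentration screen; inactive means inhibition below 50%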
PLK1 PBD inh: Plk1 polo box domain binding inhibitors, primary screen, biochemical, fluorescence polarization; Serine/threonine-protein kinase PLK1 (Homo sapiens), P53350; Plk1 PBD phosphopeptide binding; inhibition, %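 (tested at about 20 µM)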; actives 0.13% (n = 97,000); in the data active means inhibition above about 34%, passing the limit was not always enough
LYP inh 2: PTPN22 phosphatase inhibitors, primary screen, biochemical, DiFMUP fluorescence, 2 µM; recombinant LYP catalytic domain; inhibition, % at 2 µM; actives 0.21% (n = 96,000);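 active means inhibition at 2 µM at or above a set limit, the screen mean plus 3 SD, cut at about 24% in these data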
EphB4 antag: EphB4-ephrin-B2 interaction antagonists, primary screen, biochemical, TNYL-RAW peptide probe, fluorescence polarization; Ephrin type-B receptor 4 (Homo sapiens), P54760; EphB4 LBD / TNYL-RAW-Alexa532 peptide; inhibition, % at 7 µM; actives 0.15% (n = 97,000); AID 720, 2007;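 active means inhibition above the screen-wide mean inhibition plus 3 SD, cut at about 15% in these data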
FAK blocker: FAK kinase inhibitors, primary screen, biochemical; Focal adhesion kinase 1 (Homo sapiens), Q05397; biochemical FAK kinase activity assay; inhibition, %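 (tested at 7 µM)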; actives 0.84% (n = 97,000); AID 727, 2007; in the data active means inhibition above about 19%
Numbers stand for hits; n = inactive; x = not tested or not shown; [ ] = another dose, or the depositor's remark. Most compounds without a hit are left out; they make up all but 1.7% or so of the library.

SMILES	PTPN22 act	PLK1 inh	PLK1 PBD inh	LYP inh 2	EphB4 antag	FAK blocker
COc1ccc(-c2nc(CS(=O)CC(=O)NCc3ccc(Cl)cc3)c(C)o2)cc1 (centres undefined)	x	70	n	x	n	n
Cc1ccc(Nc2cc(C)nc(-c3ccccc3O)n2)cc1	n	n	n	n	n	n
Cc1cc(C)cc(-n2c3nc4ccccc4nc3c3c(=O)n(Cc4ccco4)cnc32)c1	n	n	n	38	n	n
CC1(C)Cc2c(C#N)c(N3CCCC3)nc(-c3ccco3)c2CO1	x	51	n	x	n	n
COc1ccc(CCNS(=O)(=O)c2cccc(C(=O)O)c2)cc1OC	n	n	n	n	n	n
CCn1c(SCc2cccnc2)nnc1-c1c[nH]c2ccccc12	x	67	n	x	n	n
CCCC(=O)Nc1nnc(-c2ccc(Cl)s2)o1	x	64	n	x	n	n
CCCSc1nnc(-c2c[nH]c3ccccc23)n1CC	x	60	n	x	n	n
CC1(CC(=O)O)SC(=O)NC1=O (centres undefined)	n	n	n	n	n	n
Cn1c(SCC(=O)NCc2ccco2)nnc1-c1c[nH]c2ccccc12	x	65	n	x	n	n
Cc1ccc(-c2nc(CS(=O)CC(=O)NCCC(C)C)c(C)o2)cc1 (centres undefined)	x	67	n	x	n	n
O=C(NCc1ccco1)C1Cc2ccccc2CN1S(=O)(=O)c1ccccc1F (centres undefined)	n	n	n	n	n	n
COc1ccc(C2C(C#N)=C(N)N(c3sc4c(c3C#N)CCCC4)C3=C2C(=O)CC(C)(C)C3)cc1OC (centres undefined)	n	n	n	26	n	n
O=C(COc1ccccc1F)Nc1nnc(-c2ccncc2)s1	n	54	n	n	n	n
COc1ccc(NC(=O)CSc2nc(N)c(C#N)cc2C#N)cc1	n	62	n	n	n	n
Cc1c(CCOC(=O)C2C3CC4CC(C3)CC2C4)sc[n+]1CC(=O)c1ccc(Br)cc1 (centres undefined)	n	n	n	33	n	n
O=C(Nc1c(C(=O)O)oc2ccc(Br)cc12)c1ccccc1	x	51	n	x	n	n
Cc1ccc(-c2nc3cccnc3o2)cc1NC(=O)COc1ccc(C(C)(C)C)cc1	n	n	n	n	82[fluorescence artefact?]	n
C=CCNC(=O)c1cccc(C(F)(F)F)c1	n	n	n	n	n	n
Nc1ncnc2nc(Sc3ccc(Cl)cc3)[nH]c12	n	n	n	n	n	n
COc1ccc2c(C)cc(SCC(=O)Nc3c(C)n(C)n(-c4ccccc4)c3=O)nc2c1	n	n	n	47	n	n
O=S(=O)(Nc1ccc(N2CCCCC2)cc1)c1cccs1	n	n	n	n	n	n
COC(=O)C1=[N+]([O-])OC(C(=O)OC)C1c1c[nH]c2ccccc12 (centres undefined)	n	n	n	n	n	n
Cc1c(CCOC(=O)CC23CC4CC(CC(C4)C2)C3)sc[n+]1Cc1ccccc1	n	n	n	n	n	n
CCCNC(=O)CS(=O)Cc1nc(-c2ccc(OC)cc2)oc1C (centres undefined)	x	67	n	x	n	n
SMILES	PTPN22 act	PLK1 inh	PLK1 PBD inh	LYP inh 2	EphB4 antag	FAK blocker
CC1Cc2ccccc2N1C(=O)c1cnc2sccn2c1=O (centres undefined)	n	n	n	n	n	n
CN1CCc2nc(SCC(=O)Nc3ccc(Cl)cc3)c(C#N)cc2C1	n	53	n	n	n	n
O=C(Nc1cccc(Cl)c1N1CCCC1)c1cccc(-c2cc3ccccc3oc2=O)c1	n	n	n	n	n	n
COc1ccc(C2=NO[C@@H]3C(=O)N(c4c(C)cccc4C)C(=O)[C@H]23)cc1OC	n	n	n	n	n	n
CCOc1ccc(C(O)C(CN2CCOCC2)c2ccccc2)cc1 (centres undefined)	n	n	n	n	n	n
Cc1ccc2c(c1)NC(=O)c1cccnc1N2	n	n	n	n	n	n
Cc1cc(C)n2c(SCC(=O)N3CCN(S(=O)(=O)c4ccc(Cl)cc4)CC3)nnc2n1	n	n	n	24	n	n
CCn1c(SCC(=O)Nc2sc3c(c2C#N)CCCC3)nnc1-c1ccncc1	n	n	n	n	17	n
O=C1c2cccc3c(O)ccc(c23)C(=O)N1Cc1ccccc1	n	n	n	n	n	n
O=C(NC(Cc1ccccc1)c1nc2ccccc2[nH]1)C1CC(=O)N(c2ccc3c(c2)OCCO3)C1 (centres undefined)	n	n	n	n	15	n
COc1ccc(CCN2C(=O)C3C4CC(C5C(C(=O)N/N=C\c6ccc(Cl)cc6)=NOC45)C3C2=O)cc1OC (centres undefined)	n	n	n	n	n	n
CC1(C)Cc2c(c(-c3ccco3)nc3n[nH]c(N)c23)CO1	n	52	n	n	n	n
COc1ccc(-c2cc(=O)[nH][nH]2)cc1	n	n	n	n	n	n
CCC(c1nnc(SCC(=O)Nc2nnc(-c3ccccc3)o2)n1Cc1ccccc1)N(C)C (centres undefined)	n	n	n	n	n	n
CCN(CC)S(=O)(=O)c1cccc(C(=O)NC(C(=O)Nc2nnc(C)s2)C(C)C)c1 (centres undefined)	n	n	n	n	n	n
COC(=O)c1cc(S(=O)(=O)n2nc(C)c(Br)c2C)c(Cl)cc1Cl	n	n	n	n	n	n
O=C(CCN1CCN(c2ccc(Cl)cc2)CC1)Nc1nccs1	n	62	n	n	n	n
Cc1ccc(-c2nc(CS(=O)CC(=O)NCc3ccc(Cl)cc3)c(C)o2)cc1 (centres undefined)	x	69	n	x	n	n
O=C(c1cccs1)c1no[n+]([O-])c1C(=O)c1cccs1	n	n	n	92	n	n
COCCOC(=O)c1c(C)n(C)c2ccc(OC(=O)C3CC3)cc12	n	n	n	n	n	n
COc1ccc2c(CC(=O)Nc3c(C)n(C)n(-c4ccccc4)c3=O)coc2c1	n	n	n	n	n	n
COCCn1c(C)cc(C(=O)CSc2nc(C)nc3sc4c(c23)CCC4)c1C	n	n	n	n	n	n
O=S(=O)(c1ccccc1)n1ccc2cccnc21	n	n	n	n	n	n
Cc1cccc2cc3c(N)c(C#N)sc3nc12	n	n	n	n	n	n
COc1cc(NCCCC(C)N)c2ncccc2c1 (centres undefined)	n	n	n	n	n	26
CN(CC1CCCO1)S(=O)(=O)c1ccc(C(=O)Nc2nc(-c3ccccn3)cs2)cc1 (centres undefined)	n	n	n	n	n	n
Cc1cc(N2C(=O)C3CC=CC(C)C3C2=O)no1 (centres undefined)	n	n	n	n	n	n
O=C(Cn1nc(Cc2cccnc2)c2ccccc2c1=O)N1CCN(C(=O)c2ccco2)CC1	x	61	n	x	n	n
